Source: PubChem BioAssay
NadD inh = inhibitors of Staphylococcus aureus NadD; purified NadD enzyme, colorimetric absorbance read-out; inhibition, % at 20 µM; actives 0.78% (n = 360,000); AID 602399; in the data active = inhibition above about 26%
MPTP block = permeability transition pore inhibition. isolated mouse mitochondria, Ca2+ swelling absorbance, 30 min. inhibition, % at 10 µM. actives 1.4% (n = 360,000);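 active = inhibition of 50% or more, scaled per plate between neutral and stimulator controls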;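 also: 0% = DMSO wells given calcium and 100% = 1 mM EGTA wells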
TAG inh = inhibitors of triacylglycerol accumulation. actives 0.66% (n = 230,000). inhibition, % at 12.5 µM. H9c2 cells, Nile Red lipid (TAG) fluorescence; cells loaded with 200 µM oleic acid;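 active = pattern-corrected inhibition of lipid staining of at least 50% with the nuclear-stain viability signal not falling by more than 50%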;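 also: 0% = DMSO wells and 100% = triacsin C control wells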
aDG glyco up = increases alpha dystroglycan glycosylation | Pro5-aDG cells, alpha-DG glycosylation AlphaScreen (IIH6); 0% Pro5, 100% B10-LARGE cell signal | activation, % at 10 µM | actives 0.22% (n = 360,000) | AID 624168;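 active = activation of at least 8% versus controls, or a plate z-score of at least 8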;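 also: Pro5 are CHO cells carrying HIG-tagged alpha-DG that lacks glycosylation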
TAG conf = triacylglycerol accumulation inhibition, confirmation; actives 71% (n = 990); shares compounds with TAG inh; inhibition, % at 12.5 µM; H9c2 lipid accumulation, Nile Red fluorescence; cells loaded with 200 µM oleic acid;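 active = mean inhibition across replicates of 40% or more; inactive = mean inhibition below 40%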;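 also: plate controls were DMSO only wells for no effect and Triacsin C treated wells for full effect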
* marks the source's active call; other numbers are inactive results; ! = not confirmed by another sample. A selection: hits, their analogues and other compounds. The true share with any hit is near 2.7%.

What do the screens show for `Cc1ccc(NC(=O)CN(C)C(=O)c2cccnc2Nc2cccc(C(F)(F)F)c2)cc1`?
NadD inh: 3; MPTP block: 5; TAG inh: 17; aDG glyco up: 0

How did O=C(Nc1nc(-c2ccccc2)cs1)C1CCCN(S(=O)(=O)c2cccc([N+](=O)[O-])c2)C1 (configuration not stated) do in these assays?
NadD inh: 24; MPTP block: 4; TAG inh: 62*; aDG glyco up: 1; TAG conf: 47*

What do the screens show for `C=CC[C@@H](CC(=O)N(CCO)Cc1ccccc1)C(=O)N[C@H](COC(=O)[C@@H](CC=C)Cc1ccc(F)cc1)Cc1c[nH]c2ccccc12`?
NadD inh: -1; MPTP block: 1; TAG inh: 62*; aDG glyco up: 0; TAG conf: 63*

How did COc1cc2c(cc1OC)CN(C(=S)Nc1ccccc1Cl)CC2 do in these assays?
NadD inh: -4; MPTP block: 4; TAG inh: 62*; aDG glyco up: 0; TAG conf: 6

What do the screens show for `Cc1ccc2c(c1)nnn2C1CCN(S(=O)(=O)c2ccc(C(=O)O)cc2)CC1`?
NadD inh: -9; MPTP block: -1; TAG inh: -4; aDG glyco up: 0

Results for COc1ccccc1N1CCN(S(=O)(=O)CCNC(=O)c2ccc(Br)o2)CC1 ?
NadD inh: -4; MPTP block: 1; aDG glyco up: 0

What do the screens show for `CCOC(=O)c1[nH]c2ccc(OCC)cc2c1NC(=O)CN1CCN(c2ccccc2)CC1`?
NadD inh: -2; MPTP block: 1; TAG inh: 58*; aDG glyco up: 0; TAG conf: 41*

Results for COc1ccc(C(C(=O)NC(C)(C)C)N(CC2CCCO2)C(=O)CCC(=O)Nc2cc(C)on2)cc1 (configuration not stated) ?
NadD inh: -6; MPTP block: -1; TAG inh: 50*; aDG glyco up: 0; TAG conf: 32

Results for CCOCCOC(=O)c1[nH]c2c(c1C)C(=O)CC(c1cccs1)C2 (configuration not stated) ?
NadD inh: -3; MPTP block: 1; TAG inh: 53*; aDG glyco up: 0; TAG conf: 50*

Results for O=C(c1ccco1)N1CCN(Cc2csc(-c3ccccc3Cl)n2)CC1 ?
NadD inh: -1; MPTP block: 1; TAG inh: -3; aDG glyco up: 0

How did OC(c1cc(-c2ccc(C(F)(F)F)cc2)nc(C(F)(F)F)c1)C1CCCCN1 (configuration not stated) do in these assays?
NadD inh: -7; MPTP block: 3; aDG glyco up: 0

How did Nc1c(C(=O)Nc2ccccc2)c2nc3ccccc3nc2n1-c1ccc(O)cc1 do in these assays?
NadD inh: 17; MPTP block: 2; TAG inh: 64*; aDG glyco up: 2; TAG conf: 65*

How did CCOC(=O)C1=C(COC(=O)c2ccccc2[N+](=O)[O-])NC(=O)NC1C (configuration not stated) do in these assays?
NadD inh: -4; MPTP block: -1; TAG inh: -1; aDG glyco up: 0

How did CCCOc1ccc(F)cc1-c1cc(C(=O)NCc2cc(OC)cc(OC)c2)[nH]n1 do in these assays?
NadD inh: -1; MPTP block: 0; TAG inh: 54*; aDG glyco up: 0; TAG conf: 50*

What do the screens show for `CC(C)c1ccc(C2C3=C(COC3=O)Nc3cc4c(cc32)OCO4)cc1` (configuration not stated)?
NadD inh: -1; MPTP block: 1; TAG inh: 54*; aDG glyco up: 0; TAG conf: 39

How did O=c1cc(-c2ccccc2)[nH]c2ccccc12 do in these assays?
NadD inh: -4; MPTP block: -1; TAG inh: 66*; aDG glyco up: 0; TAG conf: 49*

How did C/C(C/C(C)=C1/SC(=S)NC1=O)=C1\SC(=S)NC1=O do in these assays?
NadD inh: 14; MPTP block: -1; aDG glyco up: 0

Results for COc1cc(/C=C/CN2CCC(C(=O)NC(c3ccc(F)cc3)c3ccc4ccccc4n3)CC2)ccc1OC(C)=O (configuration not stated) ?
NadD inh: 6; MPTP block: 0; TAG inh: 54*; aDG glyco up: 5; TAG conf: 54*

How did CCCCCCn1c2c(c(=N)c3c1CCC3)CCC2 do in these assays?
NadD inh: 0; MPTP block: 4; aDG glyco up: 0

Results for CN(CC(=O)Nc1ccc(Cl)c(C(F)(F)F)c1)C(=O)CCCNC(=O)c1ccc(Cl)cc1 ?
NadD inh: -9; MPTP block: 1; TAG inh: 4; aDG glyco up: 0

What do the screens show for `CCN1CCN(Cc2ccc(NC(=O)c3cc(NC(=O)c4cc5cccc(OC)c5o4)cc(OC)c3)cc2C(F)(F)F)CC1`?
NadD inh: 22; MPTP block: -1; TAG inh: 60*!; aDG glyco up: -1; TAG conf: 68*

Results for C=CCN(c1ccccc1)S(=O)(=O)c1cccc(C(=O)NCc2ccco2)c1 ?
NadD inh: -5; MPTP block: 0; TAG inh: -10; aDG glyco up: 0

What do the screens show for `O=C(/C=C/Sc1ccc(C(F)(F)F)cn1)c1ccccc1`?
NadD inh: -1; MPTP block: 1; TAG inh: 50*; aDG glyco up: 0; TAG conf: 45*

How did COc1ccc(S(=O)(=O)N2CCCCC2c2cc(C(=O)Nc3ccc(OC)cc3C)no2)cc1 (configuration not stated) do in these assays?
NadD inh: -14; MPTP block: 0; TAG inh: 104; aDG glyco up: 0

Results for O=C(Nc1ccc(S(=O)(=O)N2CCOCC2)cc1)c1ccc([N+](=O)[O-])s1 ?
NadD inh: -3; MPTP block: 1; TAG inh: 94*; aDG glyco up: 0; TAG conf: 89*

Results for CN(C)c1cccc(NC(=O)C2Cc3c(-c4cccnc4)ccnc3O2)c1 (configuration not stated) ?
NadD inh: 3; MPTP block: -1; TAG inh: 10; aDG glyco up: 0

What do the screens show for `COCCCNC(=O)c1cc2c(-c3ccc(Cl)cc3)nn(C)c2s1`?
NadD inh: -3; MPTP block: -1; TAG inh: 43; aDG glyco up: 0

What do the screens show for `CCCCCCCC(=O)Nc1cc(C(=O)NCCC)ccc1N1CCC2(CC1)CC(c1cccc(Br)c1)=NO2`?
NadD inh: 10; MPTP block: 0; TAG inh: 70*; aDG glyco up: 2; TAG conf: 61*
